Experimental data: PubChem BioAssay (NCI)
About 83,000 compounds went through this panel and 20% of them were active in at least one assay; those are over-represented in the sample as a whole.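 Values shown are percent growth following 48 h exposure of cells in 96-well plates to a single concentration of compound; below 10 was considered active.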 Activity calls are given as the source filed them.

Key:
Assay in all cases: NCI-60 one-dose screen, 48 h (100 = growth as untreated, 0 = no growth, -100 = all killed)
Conditions in all cases: 10 µM
[1] = system: SK-MEL-2 melanoma
[2] = system: EKVX NSCLC
[3] = system: SN12C renal
[4] = system: UO-31 renal
[5] = system: TK-10 renal
[6] = system: ACHN renal
[7] = system: CAKI-1 renal
[8] = system: A498 renal
[9] = system: CCRF-CEM leukemia
[10] = system: MOLT-4 leukemia
[11] = system: RPMI-8226 leukemia
[12] = system: OVCAR-8 ovarian
[13] = system: OVCAR-4 ovarian
[14] = system: SK-OV-3 ovarian
[15] = system: IGROV1 ovarian
[16] = system: OVCAR-3 ovarian
[17] = system: HS 578T breast
[18] = system: NCI/ADR-RES ovarian
[19] = system: OVCAR-5 ovarian

Measured: growth

O=C1Nc2ccc(F)cc2/C1=C/c1cccc(OCc2ccccn2)c1
inactive: [1] 46.6% | [2] 28.3% | [4] 34% | [5] 80.9% | [6] 37.9% | [7] 17.2% | [8] 87.3% | [10] 12.1% | [11] 18.6% | [12] 25.7% | [13] 61.3% | [14] 69.6% | [15] 41.9% | [16] 27%
active: [3] 9.51% | [9] 3.93% | [17] -6.56% | [18] 7.99%

O=C(c1ccc(Cl)cc1)C1[C@H](c2ccccc2Br)[C@@H](c2ccccc2)NC12C(=O)Nc1ccc(Cl)cc12 (stereo partly specified)
active: [3] -58.6% | [6] 9.92% | [7] 8.98% | [16] 4.76% | [18] -60.1%
inactive: [1] 13.8% | [2] 16.5% | [4] 16.5% | [5] 42.5% | [8] 72.4% | [9] 18.8% | [10] 18% | [11] 10.8% | [12] 24.2% | [19] 20.8% | [13] 27% | [14] 42.9% | [15] 17.7% | [17] 27.6%

O=S(=O)(Nc1ncccn1)c1ccc(-n2c(-c3ccc(Br)cc3)nc(-c3ccccc3)c2-c2ccccc2)cc1
inactive: [1] 56.8% | [2] 16.1% | [3] 35.9% | [4] 20.1% | [5] 56.7% | [6] 38.5% | [7] 23.7% | [9] 18.6% | [10] 22.4% | [11] 33.8% | [12] 50.5% | [19] 70.5% | [13] 57.7% | [14] 76.4% | [15] 51.6% | [16] 48.2% | [17] 20.4% | [18] 33.6%
active: [8] -1.34%

CO[C@@H]1CSSC1Cn1nc(-c2ccc(Oc3ccccc3)cc2)c2c(N)ncnc21 (stereo partly specified)
inactive: [1] 27.2% | [2] 25.3% | [3] 60.6% | [4] 21.3% | [5] 20.3% | [6] 40.4% | [7] 32.4% | [8] 80.8% | [11] 34.6% | [12] 75.5% | [19] 62.5% | [13] 53.3% | [15] 53.1% | [16] 56% | [17] 61.6% | [18] 57.5%
active: [9] -8.26% | [10] -16.6% | [14] 1.98%

Brc1ccc(/C=C/c2n(Cc3ccc4ccccc4c3)c3ccccc3[n+]2Cc2ccc3ccccc3c2)cc1
inactive: [4] 44.6% | [8] 54.9% | [18] 78.7%
active: [1] -88.9% | [2] -81.6% | [3] -58.9% | [5] -63.2% | [6] -31.6% | [7] -29.9% | [9] -14.2% | [10] -7.46% | [11] -56.8% | [12] -64% | [19] -91.1% | [13] -85.9% | [14] -3.34% | [15] -68.4% | [16] -89.5% | [17] -43.6%

CC(C)C1=C[C@@]23CC[C@@H]4[C@](C)(CCC[C@]4(C)C(=O)NCc4ccccc4)[C@H]2C[C@@H]1[C@H]1C(=O)CCC(=O)[C@H]13
active: [9] 9.73%
inactive: [1] 99.2% | [2] 49.8% | [3] 83.4% | [4] 48.1% | [5] 96.9% | [6] 70.7% | [7] 88.7% | [8] 97.8% | [10] 16.2% | [11] 40.4% | [12] 75.1% | [13] 47.3% | [14] 105% | [15] 90.6% | [16] 86.9% | [17] 63.1% | [18] 74%

CCCSc1nc(NC2CC2)c(C#N)c(-c2ccc(OC)cc2)n1
inactive: [1] 118% | [2] 101% | [3] 91.9% | [4] 93.6% | [5] 106% | [6] 85.2% | [7] 86.9% | [8] 100% | [9] 97.1% | [10] 100% | [11] 96.6% | [12] 69.2% | [19] 105% | [13] 84.5% | [14] 115% | [15] 108% | [16] 93.5% | [17] 105% | [18] 68.7%

Cc1ccc(CSc2nc(Cl)c(C#N)c(-c3ccc(F)cc3)n2)cc1
inactive: [1] 92.1% | [2] 79.6% | [3] 70.2% | [4] 67.9% | [5] 91.7% | [6] 85.4% | [7] 67.1% | [8] 91.6% | [9] 67.7% | [10] 61.9% | [11] 58.5% | [12] 83.8% | [19] 94.1% | [13] 81.6% | [14] 88.3% | [15] 95.8% | [16] 86.3% | [17] 86.7% | [18] 72.4%

CN1C(=O)/C(=C/c2ccc3ncsc3c2)NC1=NC12CC3CC(CC(O)(C3)C1)C2
active: [1] -82.3% | [3] 4.63% | [4] -0.057% | [6] 0.736% | [7] 8.2% | [8] -10.5% | [9] 5.06% | [10] 4.59% | [11] -7.67% | [19] 7.24% | [15] 8.51% | [16] 0.338% | [17] -10.5%
inactive: [2] 12.3% | [5] 39.2% | [12] 16% | [13] 32% | [14] 18.6% | [18] 10.8%

COc1nccnc1NS(=O)(=O)c1ccc(NC2=C(Cl)C(=O)c3nc(C)ccc3C2=O)cc1
inactive: [1] 113% | [2] 88.2% | [3] 99.1% | [4] 74.5% | [5] 132% | [6] 109% | [7] 88.7% | [8] 94% | [9] 97% | [10] 94.8% | [11] 94.5% | [12] 99.5% | [19] 112% | [13] 86.5% | [14] 91.4% | [15] 113% | [16] 83.2% | [18] 92.4%

COc1ccc(-c2ccc(/C=N/NC(=O)c3[nH]c4ccc(Br)cc4c3-c3ccccc3)o2)cc1
inactive: [1] 34.3% | [2] 60.1% | [3] 35% | [4] 43.9% | [5] 88.4% | [6] 30.9% | [7] 28.4% | [8] 73.9% | [9] 10.5% | [10] 20.9% | [11] 18.9% | [12] 37.1% | [19] 68.5% | [13] 44.2% | [14] 49.2% | [15] 64.6% | [16] 21.1% | [17] 28.5%
active: [18] -22.8%

O=C(N/N=C/c1ccc(B(O)O)o1)c1[nH]c2ccc(Br)cc2c1-c1ccccc1
inactive: [1] 26.5% | [2] 44.3% | [3] 31.2% | [4] 42.2% | [5] 64.7% | [6] 44.8% | [7] 30% | [8] 76.5% | [10] 16.9% | [11] 28.2% | [12] 14.1% | [19] 43.5% | [13] 56.1% | [14] 25.5% | [15] 51.8% | [16] 14%
active: [9] 3.97% | [17] 0.269% | [18] -34.6%

CN1CCN(c2ccc(C(=O)/C=C/c3cc(C(F)(F)F)ccc3Cl)cc2)CC1
inactive: [1] 65.3%
active: [2] -91.9% | [3] -90.1% | [4] -99.2% | [5] -94.4% | [6] -96.8% | [7] -95.2% | [8] -49.7% | [9] 2.2% | [10] 2.26% | [11] 3.72% | [12] -51.5% | [19] -91% | [13] -36.5% | [14] 6.75% | [15] -82.7% | [16] -37.7% | [17] 3.68% | [18] -56.9%

CO[C@@H]1CSS[C@H]1Cn1nc(-c2ccc(Oc3ccccc3)cc2)c2c(N)ncnc21
inactive: [1] 64.7% | [2] 42.8% | [3] 73.9% | [4] 27.2% | [5] 45.5% | [6] 68.2% | [7] 47.6% | [8] 67% | [9] 10.7% | [10] 14% | [11] 34.3% | [12] 82.9% | [19] 82.3% | [13] 67.3% | [14] 30.2% | [15] 80.4% | [16] 104% | [17] 72.6% | [18] 65.8%

Cc1ccc(NCC(=O)Nn2c(COc3ccccc3)nc3ccccc3c2=O)cc1
inactive: [1] 87.2% | [2] 84.6% | [3] 40.4% | [4] 80.8% | [5] 86.9% | [6] 72.8% | [7] 44.3% | [8] 91.9% | [9] 101% | [10] 106% | [11] 85.9% | [12] 60.1% | [19] 92.3% | [13] 25.4% | [14] 52.8% | [15] 82.4% | [16] 75.4% | [17] 66.1% | [18] 72.6%

O=C(c1ccc(O)cc1)C1[C@H](c2ccc(Br)cc2)[C@@H](c2ccccc2)NC12C(=O)Nc1ccccc12 (stereo partly specified)
active: [6] 6.89%
inactive: [1] 55.7% | [2] 28% | [3] 23.5% | [4] 18.9% | [5] 35.9% | [7] 22.6% | [8] 37% | [9] 36.3% | [10] 16.3% | [11] 23% | [12] 32.4% | [19] 58.7% | [13] 34.1% | [14] 77.3% | [15] 25.8% | [16] 15% | [17] 28.5% | [18] 22.4%
